The source made the active and inactive calls. Calls come from the whole dose curve; as a rule, active = well fitted curve in the direction sought with a large enough effect; inconclusive = small, poorly fitted or top-dose-only effect, or another doubt; inactive = no such curve, though single readings can be large; an effect the other way counts as inactive or inconclusive.

Alpha-galactosidase (Coffea arabica), sequence (Q42656 whole entry, looked up): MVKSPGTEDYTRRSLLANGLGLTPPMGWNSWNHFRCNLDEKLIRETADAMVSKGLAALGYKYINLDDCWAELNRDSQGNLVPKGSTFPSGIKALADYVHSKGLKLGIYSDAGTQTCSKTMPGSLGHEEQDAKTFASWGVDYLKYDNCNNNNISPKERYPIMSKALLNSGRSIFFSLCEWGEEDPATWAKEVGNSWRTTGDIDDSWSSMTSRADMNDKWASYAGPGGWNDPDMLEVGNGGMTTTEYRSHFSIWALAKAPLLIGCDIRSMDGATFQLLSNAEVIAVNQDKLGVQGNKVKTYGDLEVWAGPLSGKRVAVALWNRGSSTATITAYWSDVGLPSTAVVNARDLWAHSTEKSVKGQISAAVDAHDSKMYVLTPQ

One assay concerns the target Alpha-galactosidase (Coffea arabica) (UniProt Q42656). The experiment in a line: Counterscreen for Glucocerebrosidase Inhibitors: qHTS Assay for Coffee Bean alpha-Galactosidase at pH 4.5 (AID 957). The note with it: purified coffee bean alpha-galactosidase, fluorogenic substrate; series mostly up to 76.9 µM. Summed up:
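Fluorogenic qHTS at pH 4.5 (citrate buffer with Tween-20): 2 nM enzyme, 80 uM 4-MU-alpha-galactoside substrate, compound titrated 0.7 nM to 77 uM, 20 min room temperature. Glycine/NaOH stop; 4-MU read Ex 365/Em 440; Hill-equation AC50 against no-enzyme and enzyme controls.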
On the technique in general: A counterscreen serves to expose hits that act by an unwanted route or on another target.
With `Cc1cc(C)c(/C=C2/C(=O)Nc3ccccc32)[nH]1`, the call was inactive.

With `O=C(O)[C@H]1C[C@H](C(=O)O)N1`, the result was inactive.

Regarding `CCCC[C@]1(C2CCCC2)Cc2cc(OCC(=O)O)c(Cl)c(Cl)c2C1=O`, the outcome was inactive.

Consider `CCOC(=O)[C@@]12C[C@@H]1/C(=N/O)c1ccccc1O2`, for which the compound was classed as inactive.

Regarding `COc1ccc(NC(=O)/C=C\c2ccc(Cl)cc2)cc1`, the outcome was inactive.

Turning to `CC(C)CN(C)c1nc(N)c(C(=O)N=C(N)N)nc1Cl`, the compound was classed as inactive.

Take `CCCC[S@@](=N)(=O)CC[C@@H](N)C(=O)O`: the call was inactive.

As for `[N-]=[N+]=Nc1ccc(C(=O)CSC[C@@H](NC(=O)CC[C@@H](N)C(=O)O)C(=O)NCC(=O)O)cc1`, the outcome was inactive.

With `N[C@H](CCCC(=O)O)C(=O)O`, the compound was called inactive.

On to `CC(C)(C)NC[C@H](O)c1cc(O)cc(O)c1`, for which the result was inactive.

On to `NCC[C@H]1CCC[C@H](CCN)N1`, for which the outcome was inactive.

On to `Nc1ncnc2c1ncn2[C@@H]1O[C@@H](CO)[C@H](O)[C@@H]1O`, for which the compound was classed as inactive.

As to `NCCC[C@@](N)(C(=O)O)C(F)F`, the result was inactive.

For `C[C@@H]([C@H](O)c1ccc(O)cc1)N1CCC(Cc2ccccc2)CC1`, the compound was called inactive.

`NC[C@](O)(CS(=O)(=O)O)c1ccc(Cl)cc1`: the call was inactive.

On to `Oc1cc2c(c(Cl)c1O)CCNC[C@H]2c1ccccc1`, for which the compound was called inactive.

`COc1cc(=O)n(C)c2c(OC[C@@H](O)C(C)(C)O)cccc12`: the outcome was inactive.

Consider `CN(C)CCO[C@](C)(c1ccccc1)c1ccccn1`, for which the outcome was inactive.

As to `CC(C)(C)c1ccc(S(=O)(=O)/C=C\C#N)cc1`, the result was inactive.

On to `CSc1nc(N)c2ncn([C@@H]3O[C@@H](COP(=O)(O)OP(=O)(O)O)[C@@H](O)[C@H]3O)c2n1`, for which the result was inactive.

On to `N[C@@H]1C=CC=C(C(=O)O)C1`, for which the compound was classed as inactive.

As to `C=CCc1ccccc1OC[C@H](O)CNC(C)C`, the outcome was inactive.

In the case of `Nc1ccn([C@@H]2O[C@@H](CO)[C@@H](O)[C@H]2O)c(=O)n1`, the call was inactive.

For `CN(C)CC[C@@H](c1ccccc1)c1ccccn1`, the outcome was inactive.

On to `OC[C@@H]1O[C@@H](n2cnc3c(Nc4ccccc4)ncnc32)[C@@H](O)[C@H]1O`, for which the outcome was inactive.

In the case of `Oc1ccc([C@@H]2CNCc3sccc32)cc1O`, the compound was called inactive.

Turning to `CC[C@H](NC(C)C)[C@H](O)c1ccc(O)c(O)c1`, the compound was classed as inactive.

Turning to `C[C@]1(C2CCCC2)Cc2cc(OCC(=O)O)c(Cl)c(Cl)c2C1=O`, the call was inactive.

Regarding `CNCC[C@H](Oc1ccccc1OC)c1ccccc1`, the call was inactive.

Regarding `Nc1nc(SCc2ccc([N+](=O)[O-])cc2)c2ncn([C@@H]3O[C@@H](CO)[C@@H](O)[C@H]3O)c2n1`, the call was inactive.

Regarding `COc1cc2nc(N3CCN(C(=O)OCc4ccccc4)[C@H](C(=O)NC(C)(C)C)C3)nc(N)c2cc1OC`, the result was inactive.

In the case of `CCCCCC[C@@H]([C@H](C)O)n1cnc2c(N)ncnc21`, the compound was classed as inactive.

Take `OC[C@@H]1O[C@@H](n2cnc3c(NC4CCCC4)ncnc32)[C@@H](O)[C@H]1O`: the compound was classed as inactive.

Take `O=C(NCCNC[C@@H](O)COc1ccc(O)cc1)N1CCOCC1`: the compound was called inactive.

Regarding `C[C@@H]1C(=O)N(C)C(=O)c2nc[nH]c21`, the result was inactive.

Regarding `CN1[C@@H]2CC(OC(=O)[C@@H](CO)c3ccccc3)C[C@H]1[C@H]1O[C@H]12` (stereo not given in full), the outcome was inactive.

Consider `NC(=O)c1ncn([C@@H]2O[C@@H](CO)[C@@H](O)[C@H]2O)c1O`, for which the result was inactive.

`O=C(O)[C@H]1CCCN(CCC=C(c2ccccc2)c2ccccc2)C1`: the outcome was inactive.

As for `O=S(=O)(NCCNC/C=C\c1ccc(Br)cc1)c1cccc2cnccc12`, the compound was classed as inactive.

Regarding `CCCCC[C@H](O)c1cccc(OCc2ccc3ccccc3n2)c1`, the compound was called inactive.

The target is the same in the next assay. The experiment in a line: Counterscreen for Glucocerebrosidase Inhibitors: qHTS Assay for Coffee Bean alpha-Galactosidase at pH 5.9 (AID 998). Conditions: coffee bean alpha-galactosidase enzyme assay; series mostly up to 76.9 µM. Summed up: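 In 50 mM citric acid pH 5.9 with 0.005% Tween-20, coffee bean enzyme hydrolyses 80 uM 4-MU alpha-D-galactopyranoside over 20 min at RT. Activity is normalized to controls; AC50 comes from Hill-modelled concentration-response data.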
In the case of `Cc1cc(C)c(/C=C2/C(=O)Nc3ccccc32)[nH]1`, the call was inactive.

As to `O=C(O)[C@H]1C[C@H](C(=O)O)N1`, the compound was classed as inactive.

With `CCCC[C@]1(C2CCCC2)Cc2cc(OCC(=O)O)c(Cl)c(Cl)c2C1=O`, the outcome was inactive.

As for `CCOC(=O)[C@@]12C[C@@H]1/C(=N/O)c1ccccc1O2`, the compound was classed as inactive.

Consider `COc1ccc(NC(=O)/C=C\c2ccc(Cl)cc2)cc1`, for which the compound was classed as inactive.

For `CC(C)CN(C)c1nc(N)c(C(=O)N=C(N)N)nc1Cl`, the call was inactive.

For the compound `CCCC[S@@](=N)(=O)CC[C@@H](N)C(=O)O`, the result was inactive.

For `[N-]=[N+]=Nc1ccc(C(=O)CSC[C@@H](NC(=O)CC[C@@H](N)C(=O)O)C(=O)NCC(=O)O)cc1`, the result was inactive.

Turning to `N[C@H](CCCC(=O)O)C(=O)O`, the compound was classed as inactive.

As for `CC(C)(C)NC[C@H](O)c1cc(O)cc(O)c1`, the compound was called inactive.

On to `NCC[C@H]1CCC[C@H](CCN)N1`, for which the outcome was inactive.

Regarding `Nc1ncnc2c1ncn2[C@@H]1O[C@@H](CO)[C@H](O)[C@@H]1O`, the result was inactive.

Consider `NCCC[C@@](N)(C(=O)O)C(F)F`, for which the call was inactive.

`C[C@@H]([C@H](O)c1ccc(O)cc1)N1CCC(Cc2ccccc2)CC1`: the call was inactive.

For the compound `NC[C@](O)(CS(=O)(=O)O)c1ccc(Cl)cc1`, the compound was called inactive.

As to `Oc1cc2c(c(Cl)c1O)CCNC[C@H]2c1ccccc1`, the compound was called inactive.

Regarding `COc1cc(=O)n(C)c2c(OC[C@@H](O)C(C)(C)O)cccc12`, the compound was classed as inactive.

On to `CN(C)CCO[C@](C)(c1ccccc1)c1ccccn1`, for which the call was inactive.

Take `CC(C)(C)c1ccc(S(=O)(=O)/C=C\C#N)cc1`: the outcome was inactive.

As to `CSc1nc(N)c2ncn([C@@H]3O[C@@H](COP(=O)(O)OP(=O)(O)O)[C@@H](O)[C@H]3O)c2n1`, the outcome was inactive.

As to `N[C@@H]1C=CC=C(C(=O)O)C1`, the call was inactive.

Consider `C=CCc1ccccc1OC[C@H](O)CNC(C)C`, for which the compound was classed as inactive.

Consider `Nc1ccn([C@@H]2O[C@@H](CO)[C@@H](O)[C@H]2O)c(=O)n1`, for which the outcome was inactive.

For `CN(C)CC[C@@H](c1ccccc1)c1ccccn1`, the compound was classed as inactive.

In the case of `OC[C@@H]1O[C@@H](n2cnc3c(Nc4ccccc4)ncnc32)[C@@H](O)[C@H]1O`, the result was inactive.

For the compound `Oc1ccc([C@@H]2CNCc3sccc32)cc1O`, the outcome was inactive.

With `CC[C@H](NC(C)C)[C@H](O)c1ccc(O)c(O)c1`, the outcome was inactive.

Turning to `C[C@]1(C2CCCC2)Cc2cc(OCC(=O)O)c(Cl)c(Cl)c2C1=O`, the call was inactive.

With `CNCC[C@H](Oc1ccccc1OC)c1ccccc1`, the compound was called inactive.

Consider `Nc1nc(SCc2ccc([N+](=O)[O-])cc2)c2ncn([C@@H]3O[C@@H](CO)[C@@H](O)[C@H]3O)c2n1`, for which the compound was called inactive.

Turning to `COc1cc2nc(N3CCN(C(=O)OCc4ccccc4)[C@H](C(=O)NC(C)(C)C)C3)nc(N)c2cc1OC`, the call was inactive.

With `CCCCCC[C@@H]([C@H](C)O)n1cnc2c(N)ncnc21`, the result was inactive.

As to `OC[C@@H]1O[C@@H](n2cnc3c(NC4CCCC4)ncnc32)[C@@H](O)[C@H]1O`, the compound was classed as inactive.

In the case of `O=C(NCCNC[C@@H](O)COc1ccc(O)cc1)N1CCOCC1`, the outcome was inactive.

Consider `C[C@@H]1C(=O)N(C)C(=O)c2nc[nH]c21`, for which the compound was called inactive.

In the case of `CN1[C@@H]2CC(OC(=O)[C@@H](CO)c3ccccc3)C[C@H]1[C@H]1O[C@H]12` (stereo not given in full), the result was inactive.

On to `NC(=O)c1ncn([C@@H]2O[C@@H](CO)[C@@H](O)[C@H]2O)c1O`, for which the compound was classed as inactive.

As to `O=C(O)[C@H]1CCCN(CCC=C(c2ccccc2)c2ccccc2)C1`, the compound was classed as inactive.

For `O=S(=O)(NCCNC/C=C\c1ccc(Br)cc1)c1cccc2cnccc12`, the result was inactive.

For `CCCCC[C@H](O)c1cccc(OCc2ccc3ccccc3n2)c1`, the result was inactive.

(Values after PubChem BioAssay (NCATS).)
